Hits are enriched below; roughly 0.74% of the tested compounds scored in any of these assays.
p97 ATPase inh – blocks human p97 ATPase activity. P55072. recombinant p97 ATPase, Kinase-Glo ATP luminescence, 3 h. inhibition, % at 8 µM. 220,000 tested, 0.42% active. AID 1481; in the data active means inhibition above about 15%
pCIP destab – p/CIP protein destabilization. Q05BA5. F442A p/CIP-EGFP cells, EGFP fluorescence, 16 h. decrease of EGFP signal, % at 10 µM. 290,000 tested, 0.01% active. AID 1984;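 active means EGFP signal decrease of at least 30% at 10 µM or well 3 SD below plate mean, unless failing retest; inactive means the rest, including hits failing retest or dose response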
HMGR II inh – inhibitors of class II HMG-CoA reductase from Enterococcus faecalis; purified E. faecalis HMGR, NADPH absorbance 340 nm kinetic; inhibition, % at 10 µM; 190,000 tested, 0.41% active;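 active means inhibition above a set limit, the median over all tested compounds plus 3 SD, cut at about 9.5% in these data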;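 further: enzyme runs in reverse so mevalonate oxidation gives rising NADPH absorbance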
Furin inhibitor – inhibitors of human furin. 220,000 tested, 0.061% active. inhibition, % at 20 µM or 30 µM. purified furin, fluorogenic substrate cleavage. AID 463115; in the data active means inhibition above about 25%
Target sequence (P09958 108-714 limits assumed): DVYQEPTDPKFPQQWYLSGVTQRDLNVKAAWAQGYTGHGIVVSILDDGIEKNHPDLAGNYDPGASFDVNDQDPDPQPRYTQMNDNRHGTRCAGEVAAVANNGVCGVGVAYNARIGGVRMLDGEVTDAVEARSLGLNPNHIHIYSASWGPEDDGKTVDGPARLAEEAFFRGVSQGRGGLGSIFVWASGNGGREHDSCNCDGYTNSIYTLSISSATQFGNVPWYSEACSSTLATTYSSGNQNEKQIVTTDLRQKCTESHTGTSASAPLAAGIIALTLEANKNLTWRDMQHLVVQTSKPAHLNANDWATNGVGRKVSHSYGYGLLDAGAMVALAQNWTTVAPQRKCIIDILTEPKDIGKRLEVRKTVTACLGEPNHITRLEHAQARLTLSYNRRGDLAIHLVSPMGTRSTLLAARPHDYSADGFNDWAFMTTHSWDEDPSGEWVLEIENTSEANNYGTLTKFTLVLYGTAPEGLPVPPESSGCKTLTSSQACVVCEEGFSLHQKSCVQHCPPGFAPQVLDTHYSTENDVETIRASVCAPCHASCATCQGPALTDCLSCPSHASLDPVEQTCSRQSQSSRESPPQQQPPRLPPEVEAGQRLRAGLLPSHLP
Redox H2O2 prof – compounds producing H2O2 with reducing agent – biochemical, NIH compound library profiling, artefact control for MLSCN library redox annotation, primary screen | activation, % at 10 µM | AID 878 | 200,000 tested, 0.03% active | DTT-dependent redox cycling H2O2, phenol red/HRP absorbance; 100% = 100 µM peroxide control, 0% = buffer;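 active means activation of at least 50% relative to the plate's high and low controls in the primary single-dose screen; inactive means activation below 50%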;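 further: compound incubated with DTT at 0.8 mM final as the reducing agent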
Tb hexokinase – T. brucei hexokinase 1 inhibition. recombinant TbHK1, G6PDH-coupled NADH A340. inhibition, % at 10 µM. 220,000 tested, 0.11% active. AID 1430;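 active means inhibition of 50% or more in the single-dose primary screen; inactive means inhibition below 50%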
Numbers stand for hits.

Cc1cccc(NC(=O)CN2CCSc3ccccc32)c1 was read as p97 ATPase inh inactive, pCIP destab inactive, HMGR II inh 13, Furin inhibitor inactive, Redox H2O2 prof inactive and Tb hexokinase inactive.
COc1ccc(CNC(=O)CC2Sc3ccccc3NC2=O)cc1 (stereo not drawn) was read as p97 ATPase inh inactive, pCIP destab inactive, HMGR II inh inactive, Furin inhibitor inactive, Redox H2O2 prof inactive and Tb hexokinase inactive.
Screening Cn1c(=O)c2c(ncn2CC(=O)OCC(=O)Nc2ccccc2)n(C)c1=O returned p97 ATPase inh inactive, pCIP destab inactive, HMGR II inh 10.2, Furin inhibitor inactive, Redox H2O2 prof inactive and Tb hexokinase inactive.
For COC(=O)c1ccc(NC2(C#N)C(=O)Nc3ccccc32)cc1 (stereo not drawn) the results were p97 ATPase inh inactive, pCIP destab inactive, HMGR II inh inactive, Furin inhibitor 31.4, Redox H2O2 prof inactive and Tb hexokinase inactive.
CCN(Cc1ccncc1)Cc1c(O)ccc2cc(Br)ccc12 was read as p97 ATPase inh inactive, pCIP destab inactive, HMGR II inh 15.4, Furin inhibitor inactive, Redox H2O2 prof inactive and Tb hexokinase inactive.
N#CC1=C(N)N(c2ccc(F)cc2)C2=C(C1c1ccc(O)cc1)S(=O)(=O)CC2 (stereo not drawn) was read as p97 ATPase inh inactive, pCIP destab inactive, HMGR II inh inactive, Furin inhibitor inactive, Redox H2O2 prof inactive and Tb hexokinase inactive.
Screening CCC1S/C(=N/C(=O)NC2CCCCC2)NC1=O (stereo not drawn) returned p97 ATPase inh inactive, pCIP destab inactive, HMGR II inh 10, Furin inhibitor inactive, Redox H2O2 prof inactive and Tb hexokinase inactive.
Screening COc1ccccc1C(=O)NC(=O)CSc1nnc(C)s1 returned pCIP destab inactive.
Screening CCn1c(-c2nn(C)c(C)c2Cl)n[nH]c1=S returned p97 ATPase inh inactive, pCIP destab inactive, HMGR II inh 10.8, Furin inhibitor inactive, Redox H2O2 prof inactive and Tb hexokinase inactive.
Screening COc1ccc(/C=N/NC(=O)c2ccc(C)cc2)cc1CN1CCN(c2ccc(F)cc2)CC1 returned p97 ATPase inh inactive, pCIP destab inactive, HMGR II inh inactive, Furin inhibitor inactive, Redox H2O2 prof inactive and Tb hexokinase inactive.
`COC(=O)c1ccc(OCC(=O)Nc2ccsc2C(=O)OC)cc1` gave p97 ATPase inh inactive, pCIP destab inactive, HMGR II inh 11.9, Furin inhibitor inactive, Redox H2O2 prof inactive and Tb hexokinase inactive.
Screening Nc1ccc(Sc2cc(Cl)nc(N)n2)cc1 returned p97 ATPase inh inactive, pCIP destab inactive, HMGR II inh inactive, Furin inhibitor inactive, Redox H2O2 prof inactive and Tb hexokinase inactive.
COCc1ccc(C(=O)NC2CCCN(Cc3ccccc3F)C2)o1 (stereo not drawn) was read as pCIP destab inactive.
`CCOc1ccc(Br)cc1S(=O)(=O)N1CCCN(C)CC1` gave pCIP destab inactive.
For C=CCn1cnc2c(nnn2-c2ccc(Cl)cc2)c1=O the results were p97 ATPase inh inactive, pCIP destab inactive, HMGR II inh 15.6, Furin inhibitor inactive, Redox H2O2 prof inactive and Tb hexokinase inactive.
`Cc1ccccc1-c1cc(=O)c2c(O)cccc2o1` gave pCIP destab inactive, Furin inhibitor inactive and Tb hexokinase inactive.
CCOC(=O)N1CCN(C(=O)c2cn(CC)c3ccc(S(=O)(=O)N4CC(C)CC(C)C4)cc3c2=O)CC1 (stereo not drawn) was read as p97 ATPase inh inactive, pCIP destab inactive, HMGR II inh inactive, Furin inhibitor inactive, Redox H2O2 prof inactive and Tb hexokinase inactive.
Screening O=C(Nc1ccc2c(c1)C(=O)N(c1ccccc1)C2=O)C1CCCO1 (stereo not drawn) returned p97 ATPase inh inactive, pCIP destab inactive, HMGR II inh 12.4, Furin inhibitor inactive, Redox H2O2 prof inactive and Tb hexokinase inactive.
Screening Cc1ccc(C(=O)N/C(=C\c2ccco2)C(=O)NCCN2CCOCC2)cc1C returned pCIP destab inactive.
CN(CCO)c1cc(NCCCN2CCC(Cc3ccccc3)CC2)c2nonc2c1[N+](=O)[O-] was read as p97 ATPase inh inactive, pCIP destab inactive, HMGR II inh 13.5, Furin inhibitor inactive, Redox H2O2 prof inactive and Tb hexokinase inactive.
`Cc1cc(C2=NNC(=NC3CC3)SC2)c(C)n1-c1ccccc1` gave p97 ATPase inh inactive, pCIP destab inactive, HMGR II inh inactive, Furin inhibitor inactive, Redox H2O2 prof inactive and Tb hexokinase inactive.
For CCOC(=O)C1CCC(CNCc2ccccc2C)CC1 (stereo not drawn) the results were p97 ATPase inh inactive, pCIP destab inactive, HMGR II inh 9.8, Furin inhibitor inactive, Redox H2O2 prof inactive and Tb hexokinase inactive.

Screens (PubChem BioAssay)
